Laboratory results reported in publication PMC11062922 (Nature Chemical Biology, 2023).
Like-named read-outs stand apart in the source and are kept apart here.

Assays:
Conditions in all cases: read-out: apparent Kd, n = 1
AXL = system: AXL
CAMKK2 = system: CAMKK2
CDC7 = system: CDC7
CDK4 = system: CDK4
CDK6 = system: CDK6
DYRK1A = system: DYRK1A
ERCC2 = system: ERCC2
[1] = compound concentrations:100 nM and 1000 nM (sheet 'Lestaurtinib' of Supplementary Table 1),run:Lestaurtinib_02443_R3,Plate:MR009
[2] = compound concentrations:100 nM and 1000 nM (sheet 'Lestaurtinib' of Supplementary Table 1),run:Lestaurtinib_02487_R1,Plate:MR012
[3] = compound concentrations:100 nM and 1000 nM (sheet 'Lestaurtinib' of Supplementary Table 1),run:Lestaurtinib_02496_R3,Plate:MR013
[4] = compound concentrations:100 nM and 1000 nM (sheet 'Lestaurtinib' of Supplementary Table 1),run:Lestaurtinib_02572_R1,Plate:MR015
[5] = compound concentrations:100 nM and 1000 nM (sheet 'Lestaurtinib' of Supplementary Table 1),run:Lestaurtinib_02724_R3,Plate:MR021
[6] = compound concentrations:100 nM and 1000 nM (sheet 'Lestaurtinib' of Supplementary Table 1),run:Lestaurtinib_02339_R2,Plate:MR001
[7] = compound concentrations:100 nM and 1000 nM (sheet 'Lestaurtinib' of Supplementary Table 1),run:Lestaurtinib_02437_R3,Plate:MR007
[8] = compound concentrations:100 nM and 1000 nM (sheet 'Lestaurtinib' of Supplementary Table 1),run:Lestaurtinib_02473_R3,Plate:MR010
[9] = compound concentrations:100 nM and 1000 nM (sheet 'Lestaurtinib' of Supplementary Table 1),run:Lestaurtinib_02496_R2,Plate:MR013
[10] = compound concentrations:100 nM and 1000 nM (sheet 'Lestaurtinib' of Supplementary Table 1),run:Lestaurtinib_02367_R1,Plate:MR003
[11] = compound concentrations:100 nM and 1000 nM (sheet 'Lestaurtinib' of Supplementary Table 1),run:Lestaurtinib_02896_R1,Plate:MR030
[12] = compound concentrations:100 nM and 1000 nM (sheet 'Lestaurtinib' of Supplementary Table 1),run:Lestaurtinib_02407_R2,Plate:MR005
[13] = compound concentrations:100 nM and 1000 nM (sheet 'Lestaurtinib' of Supplementary Table 1),run:Lestaurtinib_02443_R2,Plate:MR009

## Lestaurtinib
AXL; [1]
  potency estimated from few doses: 2130 nM
AXL; [2]
  potency estimated from few doses: 600 nM
AXL; [3]
  potency estimated from few doses: 2230 nM
AXL; [4]
  potency estimated from few doses: 1420 nM
AXL; [5]
  potency estimated from few doses: 1340 nM
CAMKK2; [6]
  potency estimated from few doses: 1820 nM
CAMKK2; [7]
  potency estimated from few doses: 149 nM
CAMKK2; [8]
  potency estimated from few doses: 1930 nM
CAMKK2; [2]
  potency estimated from few doses: 596 nM
CAMKK2; [9]
  potency estimated from few doses: 2180 nM
CAMKK2; compound concentrations:100 nM and 1000 nM (sheet 'Lestaurtinib' of Supplementary Table 1),run:Lestaurtinib_02566_R2,Plate:MR014
  potency estimated from few doses: 1960 nM
CAMKK2; [4]
  potency estimated from few doses: 1810 nM
CDC7; [10]
  potency estimated from few doses: 1400 nM
CDC7; compound concentrations:100 nM and 1000 nM (sheet 'Lestaurtinib' of Supplementary Table 1),run:Lestaurtinib_02367_R3,Plate:MR003
  potency estimated from few doses: 1000 nM
CDC7; compound concentrations:100 nM and 1000 nM (sheet 'Lestaurtinib' of Supplementary Table 1),run:Lestaurtinib_02381_R2,Plate:MR004
  potency estimated from few doses: 1530 nM
CDC7; [8]
  potency estimated from few doses: 2080 nM
CDC7; compound concentrations:100 nM and 1000 nM (sheet 'Lestaurtinib' of Supplementary Table 1),run:Lestaurtinib_02748_R3,Plate:MR024
  potency estimated from few doses: 1650 nM
CDC7; compound concentrations:100 nM and 1000 nM (sheet 'Lestaurtinib' of Supplementary Table 1),run:Lestaurtinib_02752_R1,Plate:MR025
  potency estimated from few doses: 1240 nM
CDC7; compound concentrations:100 nM and 1000 nM (sheet 'Lestaurtinib' of Supplementary Table 1),run:Lestaurtinib_02752_R2,Plate:MR025
  potency estimated from few doses: 1760 nM
CDC7; compound concentrations:100 nM and 1000 nM (sheet 'Lestaurtinib' of Supplementary Table 1),run:Lestaurtinib_02795_R3,Plate:MR022
  potency estimated from few doses: 1510 nM
CDC7; [11]
  potency estimated from few doses: 591 nM
CDC7; compound concentrations:100 nM and 1000 nM (sheet 'Lestaurtinib' of Supplementary Table 1),run:Lestaurtinib_02896_R2,Plate:MR030
  potency estimated from few doses: 1330 nM
CDC7; compound concentrations:100 nM and 1000 nM (sheet 'Lestaurtinib' of Supplementary Table 1),run:Lestaurtinib_03260_R2,Plate:MR033
  potency estimated from few doses: 1690 nM
CDK4; compound concentrations:100 nM and 1000 nM (sheet 'Lestaurtinib' of Supplementary Table 1),run:Lestaurtinib_02367_R2,Plate:MR003
  potency estimated from few doses: 2190 nM
CDK4; [12]
  potency estimated from few doses: 1650 nM
CDK4; compound concentrations:100 nM and 1000 nM (sheet 'Lestaurtinib' of Supplementary Table 1),run:Lestaurtinib_02438_R1,Plate:MR008
  potency estimated from few doses: 2240 nM
CDK4; compound concentrations:100 nM and 1000 nM (sheet 'Lestaurtinib' of Supplementary Table 1),run:Lestaurtinib_02438_R3,Plate:MR008
  potency estimated from few doses: 2250 nM
CDK4; [13]
  potency estimated from few doses: 2230 nM
CDK4; compound concentrations:100 nM and 1000 nM (sheet 'Lestaurtinib' of Supplementary Table 1),run:Lestaurtinib_02482_R3,Plate:MR011
  potency estimated from few doses: 2220 nM
CDK4; compound concentrations:100 nM and 1000 nM (sheet 'Lestaurtinib' of Supplementary Table 1),run:Lestaurtinib_02606_R1,Plate:MR019
  potency estimated from few doses: 1720 nM
CDK4; [5]
  potency estimated from few doses: 1990 nM
CDK4; compound concentrations:100 nM and 1000 nM (sheet 'Lestaurtinib' of Supplementary Table 1),run:Lestaurtinib_02766_R2,Plate:MR027
  potency estimated from few doses: 1370 nM
CDK4; [11]
  potency estimated from few doses: 1400 nM
CDK6; compound concentrations:100 nM and 1000 nM (sheet 'Lestaurtinib' of Supplementary Table 1),run:Lestaurtinib_02339_R3,Plate:MR001
  potency estimated from few doses: 1400 nM
CDK6; [10]
  potency estimated from few doses: 1630 nM
CDK6; compound concentrations:100 nM and 1000 nM (sheet 'Lestaurtinib' of Supplementary Table 1),run:Lestaurtinib_02381_R1,Plate:MR004
  potency estimated from few doses: 1670 nM
CDK6; [12]
  potency estimated from few doses: 1670 nM
CDK6; [1]
  potency estimated from few doses: 2020 nM
CDK6; [3]
  potency estimated from few doses: 1830 nM
CDK6; compound concentrations:100 nM and 1000 nM (sheet 'Lestaurtinib' of Supplementary Table 1),run:Lestaurtinib_02601_R1,Plate:MR018
  potency estimated from few doses: 1350 nM
CDK6; compound concentrations:100 nM and 1000 nM (sheet 'Lestaurtinib' of Supplementary Table 1),run:Lestaurtinib_02765_R3,Plate:MR026
  potency estimated from few doses: 1590 nM
CDK6; [11]
  potency estimated from few doses: 1370 nM
CDK6; compound concentrations:100 nM and 1000 nM (sheet 'Lestaurtinib' of Supplementary Table 1),run:Lestaurtinib_03260_R1,Plate:MR033
  potency estimated from few doses: 914 nM
CDK6; compound concentrations:100 nM and 1000 nM (sheet 'Lestaurtinib' of Supplementary Table 1),run:Lestaurtinib_03260_R3,Plate:MR033
  potency estimated from few doses: 157 nM
DYRK1A; [6]
  potency estimated from few doses: 2310 nM
DYRK1A; compound concentrations:100 nM and 1000 nM (sheet 'Lestaurtinib' of Supplementary Table 1),run:Lestaurtinib_02381_R3,Plate:MR004
  potency estimated from few doses: 820 nM
DYRK1A; [13]
  potency estimated from few doses: 1580 nM
DYRK1A; compound concentrations:100 nM and 1000 nM (sheet 'Lestaurtinib' of Supplementary Table 1),run:Lestaurtinib_02566_R1,Plate:MR014
  potency estimated from few doses: 1580 nM
DYRK1A; compound concentrations:100 nM and 1000 nM (sheet 'Lestaurtinib' of Supplementary Table 1),run:Lestaurtinib_02577_R2,Plate:MR016
  potency estimated from few doses: 1670 nM
DYRK1A; [5]
  potency estimated from few doses: 987 nM
DYRK1A; compound concentrations:100 nM and 1000 nM (sheet 'Lestaurtinib' of Supplementary Table 1),run:Lestaurtinib_02766_R1,Plate:MR027
  potency estimated from few doses: 1760 nM
DYRK1A; [11]
  potency estimated from few doses: 1690 nM
DYRK1A; compound concentrations:100 nM and 1000 nM (sheet 'Lestaurtinib' of Supplementary Table 1),run:Lestaurtinib_03172_R3,Plate:MR031
  potency estimated from few doses: 1440 nM
ERCC2; [7]
  potency estimated from few doses: 1320 nM
ERCC2; [2]
  potency estimated from few doses: 161 nM
ERCC2; [9]
  potency estimated from few doses: 1440 nM
ERCC2; [3]
  potency estimated from few doses: 1590 nM
ERCC2; compound concentrations:100 nM and 1000 nM (sheet 'Lestaurtinib' of Supplementary Table 1),run:Lestaurtinib_02572_R2,Plate:MR015
  potency estimated from few doses: 261 nM
